Assay outcomes: PubChem, National Center for Advancing Translational Sciences (NCATS)
12-LOX inh: inhibitors of human 12S-lipoxygenase ALOX12; purified 12hLO, xylenol orange hydroperoxide absorbance; Potency, µM (highest dose often 108 µM), inactives show at the top dose activity change, negative = inhibition, most hits filed as inhibitors; 1.1% of 580,000 active; note: potency is the fitted concentration of half-maximal effect
Target sequence (P18054 whole entry, looked up): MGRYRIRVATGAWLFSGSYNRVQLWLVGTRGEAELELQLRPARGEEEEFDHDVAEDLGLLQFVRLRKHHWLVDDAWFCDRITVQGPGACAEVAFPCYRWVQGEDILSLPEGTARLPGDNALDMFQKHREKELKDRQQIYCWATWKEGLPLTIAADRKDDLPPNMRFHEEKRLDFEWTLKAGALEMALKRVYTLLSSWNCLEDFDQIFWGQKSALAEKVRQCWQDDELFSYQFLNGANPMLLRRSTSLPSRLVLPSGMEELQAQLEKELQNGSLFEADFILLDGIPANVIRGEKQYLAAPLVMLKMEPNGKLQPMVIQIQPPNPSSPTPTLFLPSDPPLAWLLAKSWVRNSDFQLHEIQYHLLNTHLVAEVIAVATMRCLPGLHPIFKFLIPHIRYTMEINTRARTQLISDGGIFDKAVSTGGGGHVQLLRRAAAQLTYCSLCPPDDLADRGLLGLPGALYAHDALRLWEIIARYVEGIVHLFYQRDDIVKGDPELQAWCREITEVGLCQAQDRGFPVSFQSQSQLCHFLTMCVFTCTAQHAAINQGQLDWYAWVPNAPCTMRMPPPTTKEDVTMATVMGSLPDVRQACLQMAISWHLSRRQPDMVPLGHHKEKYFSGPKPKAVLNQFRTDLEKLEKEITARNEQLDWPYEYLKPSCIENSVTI
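Purified human 12hLO (150 nM final) in 25 mM Hepes, 0.01% Triton X-100, pH 7.0 was preincubated 15 min at room temperature with compound. Then 40 uM arachidonic acid was added, 30 min. Hydroperoxide was read by Fe-XO absorbance ratio 573/405 nm.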
TDP1 cell noCPT: qHTS for Inhibitors of human tyrosyl-DNA phosphodiesterase 1 (TDP1): qHTS in cells in absence of CPT; DT40 Tdp1-/- hTDP1 cells, no CPT, ATP luminescence, 48 h; Potency, µM (titrated, usually from 46.2 µM), for inactives: at the highest dose activity change, negative = growth inhibition, actives largely listed as inhibitors; 15% of 420,000 active; AID 686978, 2013; note: potency is the fitted concentration of half-maximal effect; nearly all actives have a fitted effect of over 55% in size
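Chicken DT40 Tdp1-/- cells complemented with human TDP1, screened without camptothecin (DMSO vehicle only), 400 cells/well. Compounds pin-transferred, cells incubated at 37 °C for at least 48 hr. Growth read as ATP-dependent luminescence (CellTiter-Glo, 30 min at RT).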
HT1080 IDH1KD tx: kills HT-1080 cells with IDH1 knockdown | HT-1080 IDH1 knockdown viability, ATP luminescence, 48 h | Potency, µM (highest dose often 46.1 µM), inactives show at the highest dose activity, negative = toxicity, hits mostly cytotoxic | 2% of 360,000 active;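 note: potency is the fitted concentration of half-maximal effect; 0% = DMSO wells and -100% = cell-free medium wells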
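In this qHTS, HT-1080 cells depleted of IDH1 are exposed for 48 h at 37 °C to compound titrations. Toxicity is scored from CellTiter-Glo luminescence, with DMSO as full viability and medium alone as none.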
DT40 TDP1 CPT: growth inhibition of DT40 Tdp1-/-;hTDP1 cells with camptothecin (screen for TDP1 inhibitors) | chicken DT40 Tdp1-/-;hTDP1 cells + 20 nM CPT, ATP luminescence, 48 h | Potency, µM (top dose mostly 46.2 µM), inactives show top-dose activity change, negative = growth inhibition, usual class: inhibitors | 12% of 420,000 active; note: potency is the fitted concentration of half-maximal effect; nearly all actives have a fitted effect of over 55% in size
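Chicken DT40 Tdp1-/- cells complemented with human TDP1, 400 cells/well, exposed to compounds plus 20 nM camptothecin for at least 48 h at 37 C; viability read as ATP content by CellTiter-Glo luminescence.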
IL-1B inflam inh: inhibitors of inflammasome signaling (IL-1 beta secretion); THP-1 LPS/ATP IL-1B secretion, AlphaLISA, 16 h; active compounds read low; activity change, % at 57.5 µM; AID 743279; 4.7% of 360,000 active; in the data active = activity change below about -50%; inconclusive = mostly about -30% to -49%
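Secreted IL-1B measured by AlphaLISA bead assay after 16 h compound exposure of THP-1 cells; compounds (final up to 57.5 uM) added 1 h before LPS (250 ng/mL) and ATP (1.25 mM) stimulation; lower signal means less secretion.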
HT1080NT lethal: kills 2HG-producing HT-1080-NT fibrosarcoma cells. 1.6% of 360,000 active. Potency, µM (doses to about 46.1 µM), inactives show top-dose activity, negative = less viability, most hits filed as cytotoxic. HT-1080-NT fibrosarcoma viability, CellTiter-Glo ATP luminescence, 48 h;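 note: NT is the 2HG producing partner of a matched IDH1 knockdown line; potency is the fitted concentration of half-maximal effect; 0% = DMSO-treated cells and -100% = media-only wells without cells; nearly all actives have a fitted effect of over 55% in size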
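Read-out is CellTiter-Glo luminescence after 10 minutes at room temperature, following 48 hours' compound treatment of HT-1080-NT cells (750 cells/well, RPMI, 5% FBS, 37 degrees C).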
* hit, by the source's call; [ ] = dose if it differs, or a comment. The entries come from a sample that favours hits as a whole. Unless noted, calls come from the whole dose curve; as a rule, active = well fitted curve in the direction sought with a large enough effect; inconclusive = small, poorly fitted or top-dose-only effect, or another doubt; inactive = no such curve, though single readings can be large; an effect the other way counts as inactive or inconclusive. Unless noted, % is set by controls: 0 for no effect and ±100 for the full control effect.

Results for Cc1nn(Cc2ccccc2)c(C)c1C(=O)OCC(=O)c1cc(C)n(C2CC2)c1C ?
12-LOX inh: 8%; TDP1 cell noCPT: 18µM*; HT1080 IDH1KD tx: -28%; DT40 TDP1 CPT: 23µM*; IL-1B inflam inh: -58*; HT1080NT lethal: -49%

What do the screens show for `COc1cccc2c(Nc3ccccc3O)cc(C)nc12`?
12-LOX inh: 0%

How did Cc1cc(C2N=C(N)Nc3nc4ccccc4n32)c(C)n1-c1ccccc1Cl (configuration not stated) do in these assays?
12-LOX inh: inconclusive; TDP1 cell noCPT: inconclusive; HT1080 IDH1KD tx: inconclusive; DT40 TDP1 CPT: 21µM*; IL-1B inflam inh: -56*; HT1080NT lethal: inconclusive

What do the screens show for `COc1ccc(C(=O)NCCn2cc(SCC(=O)Nc3ccc4c(c3)OCCO4)c3ccccc32)cc1OC`?
12-LOX inh: -16%; TDP1 cell noCPT: 21µM*; DT40 TDP1 CPT: 15µM*

Results for Cc1cc(C(=O)OC(C)C(=O)Nc2nc(-c3ccccc3)cs2)c(C)o1 (configuration not stated) ?
12-LOX inh: -20%; TDP1 cell noCPT: -15%; HT1080 IDH1KD tx: -2%; DT40 TDP1 CPT: -3%; IL-1B inflam inh: 10; HT1080NT lethal: inconclusive

Results for CC(C)c1ccc(OCCCCN2CCCC2)cc1 ?
12-LOX inh: 0%

How did Cc1cc(C)cc(N(CC(=O)Nc2cccc(C)n2)S(=O)(=O)c2c(C)noc2C)c1 do in these assays?
12-LOX inh: -28%; TDP1 cell noCPT: 13µM*; HT1080 IDH1KD tx: -18%; DT40 TDP1 CPT: 21µM*; IL-1B inflam inh: -28; HT1080NT lethal: -29%

What do the screens show for `COc1ccccc1NC(=O)Cc1csc(NC(=O)c2ccccc2)n1`?
12-LOX inh: -7%; TDP1 cell noCPT: inconclusive; HT1080 IDH1KD tx: -1%; DT40 TDP1 CPT: inconclusive; IL-1B inflam inh: 67; HT1080NT lethal: -10%

What do the screens show for `Cc1ccccc1-c1nn2c(COc3ccccc3)nnc2s1`?
12-LOX inh: 6%

What do the screens show for `O=C(NCc1ccco1)c1cccc2c1C(=O)c1ccc(/C=C/c3ccccc3)cc1S2(=O)=O`?
12-LOX inh: inconclusive; TDP1 cell noCPT: 23µM*; HT1080 IDH1KD tx: inconclusive; DT40 TDP1 CPT: inconclusive; IL-1B inflam inh: 1; HT1080NT lethal: inconclusive

What do the screens show for `CC(C)c1nc2c(c(-c3ccc(O)cc3)n1)CCN(Cc1cccnc1)CC2`?
12-LOX inh: 13%

How did Cc1ccc2c(c1)C(C)(c1ccccc1)CC(C)(C)N2C(=O)c1ccc(F)cc1 (configuration not stated) do in these assays?
12-LOX inh: -10%; TDP1 cell noCPT: 13µM*; DT40 TDP1 CPT: inconclusive

What do the screens show for `COc1ccc(C2=C(N3CCN(c4cccc(C)c4C)CC3)c3ccccc3C2=O)cc1`?
12-LOX inh: -22%; TDP1 cell noCPT: inconclusive; DT40 TDP1 CPT: 16µM*

Results for O=C(CN1CCN(c2ccccc2O)CC1)Nc1ccccc1C(=O)NCCc1ccccc1 ?
12-LOX inh: inconclusive; TDP1 cell noCPT: 16µM*; HT1080 IDH1KD tx: -1%; DT40 TDP1 CPT: 23µM*; IL-1B inflam inh: -2; HT1080NT lethal: 0%
